Most compounds without a hit are left out; they make up all but 3.5% or so of the library.
TEAD-YAP inh = TEAD-YAP interaction inhibition | inhibition, % at 9.12 µM | actives 1.4% (n = 640,000) | HEK-TIYL cells, TEAD-Gal4/YAP UAS-luciferase luminescence; in the data active means inhibition above about 32%
FBW7 act = human FBW7 E3 ligase activation, primary screen; AlphaScreen FBW7–phospho-cyclin E peptide binding, activator screen; Q969H0; actives 0.13% (n = 650,000); normalized activity (activation), % at 26.1 µM; in the data active means normalized activity above about 1.9%;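 further: purified mutant Fbw7 with reduced substrate affinity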
GPR151 activ = human GPR151 activation. PathHunter beta-arrestin GPR151 cells, luminescence. actives 1% (n = 650,000). activation, % at 11.2 µM. AID 1508602. Q8TDV0; in the data active means activation above about 4.9%
MITF inh = blocks human microphthalmia-associated transcription factor; AID 1259374; inhibition, % at 2.6 µM; actives 0.91% (n = 650,000); AlphaScreen MITF homodimerization, bead proximity signal; in the data active means inhibition above about 50%
Target sequence (O75030 whole entry, looked up): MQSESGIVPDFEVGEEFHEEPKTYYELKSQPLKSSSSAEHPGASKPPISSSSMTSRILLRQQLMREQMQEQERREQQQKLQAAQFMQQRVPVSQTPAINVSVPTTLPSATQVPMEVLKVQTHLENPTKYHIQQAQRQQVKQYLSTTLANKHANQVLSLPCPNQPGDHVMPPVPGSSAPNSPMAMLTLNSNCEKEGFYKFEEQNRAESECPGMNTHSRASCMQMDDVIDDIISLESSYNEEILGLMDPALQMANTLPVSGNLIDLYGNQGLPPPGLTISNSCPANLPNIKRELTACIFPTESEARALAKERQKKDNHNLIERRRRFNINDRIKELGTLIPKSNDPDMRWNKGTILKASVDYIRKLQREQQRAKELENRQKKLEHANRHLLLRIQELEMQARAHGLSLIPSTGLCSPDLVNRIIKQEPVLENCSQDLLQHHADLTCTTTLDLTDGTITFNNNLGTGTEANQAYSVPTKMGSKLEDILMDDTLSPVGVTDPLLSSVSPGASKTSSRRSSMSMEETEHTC
A number is an active result; i = inactive.

SMILES	TEAD-YAP inh	FBW7 act	GPR151 activ	MITF inh
COC(=O)CNC(=O)C(NC(=O)OC(C)(C)C)C(C)C (stereo not drawn)	i	i	i	i
Cc1ccc(C2=N/C(=C\c3ccccc3OC(=O)c3ccc(Cl)cc3)C(=O)O2)cc1	45	i	i	i
OC(COc1ccccc1)CN1CCN(CC(O)COc2ccccc2)CC1 (stereo not drawn)	i	i	i	i
O=C(c1ccccc1F)N1CCCC(c2nc(N3CCOCC3)ncc2-c2ccncc2)C1 (stereo not drawn)	56.4	i	i	i
Cc1ccc(S(=O)(=O)Nc2ccccc2/C=N\n2cnnc2)cc1	48.2	i	i	i
CC(=O)N(/C=C1\Sc2ccccc2C1=O)c1ccc(I)cc1	i	i	i	i
CCN1CCN(c2ncc3c(n2)CC(c2cc(OC)c(OC)c(OC)c2)CC3=O)CC1 (stereo not drawn)	47.0	i	i	i
CC1(c2ccc(OCC(N)=O)cc2)NC(=O)N(CC(=O)O)C1=O (stereo not drawn)	i	i	i	i
COc1ccc(Cl)cc1C(=O)N1CCN(c2ccccc2)CC1	49.6	i	i	i
COc1cc(NS(=O)(=O)c2ccc3c(c2)oc(=O)n3C)cc(OC)c1OC	48	i	i	i
COc1cc(NC(=O)Nc2ccc(Cl)cc2)c(C(=O)O)cc1OC	i	i	i	i
O=C(NCCN1CCOCC1)c1ccc2c(=O)n(Cc3ccc(Cl)cc3)c(=S)[nH]c2c1	i	i	i	i
CC(=O)N1CCc2c(sc(NC(=O)Cc3cccc4ccccc34)c2C(N)=O)C1	i	i	i	i
Cc1ccc(/C=N/NC(=O)C2COc3ccccc3O2)c(O)c1 (stereo not drawn)	53	i	i	i
Cc1ccc(S(=O)(=O)N(CCc2ccccc2)CC(=O)NC(C)C)cc1	i	i	i	i
O=C(c1ccc(Cl)cc1)c1cc([N+](=O)[O-])ccc1N1CCOCC1	53	i	i	i
Cc1onc(-c2c(Cl)cccc2Cl)c1C(=O)N1CCN(c2cccc(C(F)(F)F)c2)CC1	54.5	i	i	i
CCOC(=O)N1CCN(C(=O)C2CCN(c3nc4ccc(CC)cc4s3)CC2)CC1	i	i	i	i
COc1ccc(OC)c(C2C=C(c3cccc(Br)c3)Nc3ncnn32)c1 (stereo not drawn)	i	i	i	i
CC(=O)Nc1ccc(NC(=O)CCn2c(=S)oc3ccccc32)cc1	i	i	i	i
Oc1c(C(Nc2cccnc2)c2ccccc2F)ccc2cccnc12 (stereo not drawn)	74.7	i	i	51.0
NC(=O)c1ccc(-c2nc(Nc3ccc(N4CCOCC4)cc3)c3[nH]cnc3n2)cc1	72.7	i	i	i
COc1ccccc1C(=O)Nc1cccc(N2CCC(NCCc3ccco3)CC2)c1	44	i	i	i
CCOC(=O)c1csc2c1CCC/C2=N/O	51	i	i	i
C=CCNc1nc2c(c(=O)n(C)c(=O)n2C)n1Cc1ccccc1	34	i	i	i
SMILES	TEAD-YAP inh	FBW7 act	GPR151 activ	MITF inh
Cc1cc2[nH]c(=O)c(=O)[nH]c2cc1S(=O)(=O)N(C)Cc1ccccc1	i	i	i	i
COc1cc(Nc2nc(Nc3cccc(N(C)C)c3)ncc2C)cc(OC)c1OC	54	i	i	i
COC(=O)c1ccc(N2N=C(C)/C(=C/c3ccc(OCc4ccc(Cl)cc4)c(OC)c3)C2=O)cc1	i	2.0	i	i
O=C(CSc1ncccc1C(=O)O)Nc1ccc2c(c1)OCCO2	63	i	i	i
CN(CCCN1c2ccccc2CCc2ccccc21)CC(=O)c1ccc(Cl)cc1	i	i	i	i
COc1cccc(C2C(C#N)=C(N)Oc3cc4ccccc4cc32)c1 (stereo not drawn)	43	i	i	i
O=C(O)C/C(=C\c1ccc2c(c1)OCCO2)c1nc2ccccc2s1	i	i	i	i
CCc1ccc2oc(-c3ccccc3)cc(=NCC(=O)O)c2c1	32	i	i	i
CSc1ccccc1NC(=O)CNC(=O)c1c[nH]c2ccccc12	i	i	i	i
O=C(O)c1ccc(NC2=C/C(=N/S(=O)(=O)c3ccccc3)c3ccccc3C2=O)cc1	i	i	i	i
CC(=O)NCc1ccc(-c2csc(N)n2)cc1	i	i	i	i
C/C(=N\NC(=O)c1cccnc1)c1ccc(Br)s1	i	i	i	i
O=[N+]([O-])c1ccccc1S(=O)(=O)N1CCN(Cc2ccccc2)CC1	i	i	i	i
CC(=O)Oc1ccc(C(=O)O/N=C(\N)c2cccnc2)cc1	35	i	i	i
COCCNc1ccnc2c(-c3ccc(C(=O)NC4CC4)cc3)cnn12	i	i	i	i

Screening data: PubChem BioAssay, The Scripps Research Institute Molecular Screening Center
